Source: the supplement of paper PMC7057948, “A genome-wide approach for identification and characterisation of metabolite-inducible systems” (Nature Communications, 2020)

What follows are compounds tested on HpdR/P_H16_RS18295 3-hydroxypropanoate biosensor (pEH010) (assay: relative induction of RFP reporter vs primary effector; higher = stronger activation). Settings: inducer concentration 5 mM; 6 h; Cupriavidus necator H16; minimal medium + 0.4% gluconate.
Protocol: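 Orthogonality screen of 21 primary inducers against 21 transcription factor/inducible promoter–mRFP biosensors in C. necator H16 in minimal medium, robotic 96-well format, 5 mM inducer, 30 °C. OD-normalised RFP fluorescence was read 6 h later and expressed as relative induction (%) = 100 × (FL compound − FL uninduced)/(FL primary inducer − FL uninduced); mean of n=4. Cognate pairs (100% by definition) omitted.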

| Structure (SMILES) | relative induction of RFP reporter |
| --- | --- |
| O=CO [formate] | 0.0754% |
| O=C(O)C1CCCCC1 [cyclohexane-1-carboxylate] | -0.461% |
| C=C(CC(=O)O)C(=O)O [itaconate] | -0.14% |
| O=C(O)c1ccccc1 [benzoate] | -0.293% |
| Nc1ccccc1C(=O)C[C@H](N)C(=O)O [L-kynurenine] | -0.129% |
| NCCC(=O)O [β-alanine] | 0.231% |
| O=C(O)CS(=O)(=O)O [sulfonatoacetate] | -0.0436% |
| CC(=O)C(C)O (stereo unspecified) [acetoin] | -0.347% |
| O=C(O)c1ccc(O)c(O)c1 [3,4-dihydroxybenzoate] | -0.0358% |
| N[C@@H](Cc1ccccc1)C(=O)O [L-phenylalanine] | -0.399% |
| OC1OC[C@H](O)[C@H](O)[C@H]1O (mixture of isomers) [L-arabinose] | 0.017% |
| O=C(O)c1ccccc1O [salicylate] | 0.195% |
| N[C@@H](Cc1ccc(O)cc1)C(=O)O [L-tyrosine] | -0.292% |
| O=C(O)C(O)C(O)C(=O)O (stereo unspecified) [tartrate] | -0.0938% |
| O=C(O)C(=O)c1ccccc1 [phenylglyoxylate] | -0.296% |
| O=c1[nH]c(=O)c2nc[nH]c2[nH]1 [xanthine] | 0.1% |
